# Laboratory results as given in PubChem BioAssay AID1508625 (Wald Lab, School of Medicine, Case Western Reserve …, 2021).
# Experiment: small molecules boosting NK-mediated OVCAR3 lysis – imaging, primary NK cells, calcein-AM imaging, primary screen (AID 1508625);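 also: compound given to NK cells 16 h before adding targets at 1.5 to 1 ratio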;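 as to z-score: more negative robust z means stronger NK killing of tumor cells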
# Settings: OVCAR3 lysis by primary NK cells, at 5 µM; z-score: measured here: robust Z-score, single-point normalisation
SMILES,"corrected activity, negative = more killing",z-score
O=C(CCn1c(=S)[nH]c2ccccc2c1=O)NCCc1ccc(Cl)cc1,-2.39%,-0.633
C=CCn1c(COc2cccc3cccnc23)nnc1SCC(=O)OC,-7.09%,-2.01
Cc1ccc2c(N)c(C#N)sc2n1,-0.436%,-0.166
CCCc1sc(N2CCN(C(=O)c3ccccc3)CC2)nc1-c1ccccc1,-5.71%,-1.77
Cc1cc(Cl)ccc1OCC(=O)Nc1cccc2c1C(=O)c1ccccc1C2=O,-3.52%,-1.45
CC(C)CCNC(=O)c1c[nH]c2ccc(S(=O)(=O)N3CC(C)CC(C)C3)cc2c1=O (stereo not drawn),-3.33%,-1.21
Cc1ccc(C)c(N=Cc2c(C)[nH]c3ccccc23)c1,-2.79%,-1.18
CCCC(=O)Nc1cc(-c2nc3ccc(C)cc3o2)ccc1Cl,-2.67%,-1.43
CC(C)OC(=O)CN1CCCN(S(=O)(=O)c2ccc(F)cc2)CC1,-3.05%,-0.969
COc1ccc(CN2C(=O)c3ccccc3C2C(=O)NCCCN2CC(C)CC(C)C2)cc1 (stereo not drawn),-3.06%,-0.869
CCOc1ccc(NC(=O)C2c3ccccc3Oc3ccccc32)c([N+](=O)[O-])c1,-0.899%,-0.37
CC(C(=O)N1CCN(c2ccccc2)CC1)c1ccc([N+](=O)[O-])cc1 (stereo not drawn),-3.44%,-1.91
O=C(Nc1cccc(-c2nc3ccccc3o2)c1)C1CCCCC1,-2.15%,-0.667
O=C(Nc1c[nH]c(=O)[nH]c1=O)c1ccc(N2C(=O)C3C4C=CC(C4)C3C2=O)cc1 (stereo not drawn),0.344%,0.184
O=C(O)CCn1ncc2ccccc21,-4.13%,-1.31
CCC(C)NC(=O)c1ccc2c(=O)n(CCN(CC)CC)c(=S)[nH]c2c1 (stereo not drawn),-4.1%,-1.09
Cc1ccc(-n2ncc3c(=O)[nH]c(SCC(C)C)nc32)cc1C,-9.35%,-2.29
COc1ccc2ccccc2c1C=Nc1cc(C)ccc1C,-0.753%,-0.32
COC(=O)c1ccc(NC(=O)CN2CCN(CC#N)CC2)cc1,-5.45%,-2.05
O=[N+]([O-])c1ccc(C=Nn2c(CO)nc3ccccc32)cc1,-5.03%,-1.6
CN(C(=O)Cn1ncc2c(=O)oc3ccccc3c21)c1ccc(Br)cc1,-6.99%,-1.72
COC(=O)c1ccc(CSc2nc3c(cnn3-c3ccc(C)cc3)c(=O)[nH]2)o1,-3.63%,-0.89

SMILES,"corrected activity, negative = more killing",z-score
Cc1ccc(C(=O)Nc2cccc(C(=O)N3CCOCC3)c2)cc1Cl,-0.0326%,-0.0182
O=C(O)c1cccc(N2C(=O)c3ccc(C(=O)c4ccc5c(c4)C(=O)N(c4cccc(C(=O)O)c4)C5=O)cc3C2=O)c1,-1.17%,-0.363
CCCCCCCNC(=O)c1ccc2c(c1)ncn2-c1cccc(F)c1,-3.62%,-0.976
Cc1[nH]c2ccc(-c3n[nH]c(=S)n3C)cc2c1C,-0.764%,-0.278
Cc1ccc(C(=O)Nc2cccc3c2C(=O)c2ccccc2C3=O)o1,-2.82%,-1.16
O=C(O)C1CSC(c2cccs2)=N1 (stereo not drawn),-4.41%,-1.19
CCCNC(=O)C(=O)Nc1ccc(C(C)C)cc1,-1.6%,-0.603
CCOc1cc(C(=S)N2CCOCC2)ccc1OC(=O)Cc1ccccc1,-7.5%,-2.32
CC(=O)Nc1ncc(Br)cc1[N+](=O)[O-],-1.26%,-0.391
O=C(Nc1cc2c(cc1C(=O)c1ccc(Br)cc1)OCCO2)c1ccc(Cl)cc1,-4.2%,-1.3
CC1(C)NN=C(N)SC1=O,-0.451%,-0.14
CC(C)NCCOCCOc1cccc(Br)c1,-3.24%,-1.21
O=C(NCc1ccccn1)c1sc2cc([N+](=O)[O-])ccc2c1Cl,-2.44%,-0.775
c1cncc(CNC23CC4CC(CC(C4)C2)C3)c1,-3.27%,-1.04
CCCc1cc(=O)oc2cc3oc4c(c3cc12)CCCC4,-1.47%,-0.438
Cc1ccc(C(=O)Nc2ccc(NC(=O)c3ccc(C(C)(C)C)cc3)cc2)cc1[N+](=O)[O-],-2.5%,-0.888
COc1ccc(-c2n[nH]c(=S)o2)cc1,-4.44%,-1.69
Cc1ccc(NC(=O)c2cc(S(=O)(=O)NCCc3ccccc3)ccc2F)cc1F,-5%,-1.35
O=C(CNC(=O)OCc1ccccc1)Oc1cc2oc(=O)c3c(c2cc1Cl)CCC3,-2.23%,-0.829
Cc1ccc(N2CC(C(=O)Nc3cccc(C)n3)CC2=O)cc1 (stereo not drawn),-3%,-1.13
COc1ccc(C(O)=C2C(=O)C(=O)N(CCN3CCNCC3)C2c2ccc(OC)cc2)cc1 (stereo not drawn),-4.32%,-1.87
Cc1ccc2c(c1)NCC(C(=O)O)O2 (stereo not drawn),-4.87%,-1.31
